Experimental data from PubChem BioAssay AID2013 (Sanford-Burnham Center for Chemical Genomics, 2009).
The campaign covered roughly 290,000 compounds. About 370 (0.13%) were called active. This excerpt belongs to a sample that is enriched for actives. Entries with a potency or affinity are not part of this list. Unmarked numbers belong to inactive results.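 Rule for the calls: active = spots per cell inhibited over 60%, with over 100 cells counted and total cytoplasm intensity under 500,000; inconclusive = wells with under 100 cells, flagged as likely toxic; inactive = the rest.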

The compounds below were run against G-protein coupled receptor 55 (Homo sapiens) (UniProt Q9Y2T6) (assay: GPR55 antagonists blocking LPI-driven arrestin recruitment, primary screen, imaging, U2OS, beta-arrestin-GFP, LPI agonist (AID 2013;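 note: U2OS cells stably carrying GPR55 and arrestin-GFP stimulated by 5 µM LPI near EC80; imaged beta-arrestin-GFP aggregate spots per cell after agonist stimulation; plate controls were LPI-stimulated DMSO wells for no effect and DMSO wells without LPI for full effect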)). Conditions: U2OS GPR55 beta-arrestin-GFP translocation imaging, LPI antagonism; at 10 µM; active compounds read high.
Chain of G-protein coupled receptor 55 (Homo sapiens) (Q9Y2T6 whole entry, looked up): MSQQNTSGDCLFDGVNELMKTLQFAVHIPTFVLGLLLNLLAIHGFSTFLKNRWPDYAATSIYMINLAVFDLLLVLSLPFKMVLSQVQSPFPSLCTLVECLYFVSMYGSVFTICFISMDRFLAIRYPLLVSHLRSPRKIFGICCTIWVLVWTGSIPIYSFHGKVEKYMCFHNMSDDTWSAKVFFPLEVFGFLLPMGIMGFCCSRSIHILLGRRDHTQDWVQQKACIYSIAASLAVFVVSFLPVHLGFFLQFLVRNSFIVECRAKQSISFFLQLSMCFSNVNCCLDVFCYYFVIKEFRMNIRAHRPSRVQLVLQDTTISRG
`CSc1ncc(Cl)c(C(=O)Nc2ccc(S(=O)(=O)N3CCOCC3)cc2)n1` showed an inhibition of 29.9%. `Cc1nc(N2CCN(C(=O)c3ccco3)CC2)c2c3c(sc2n1)CCC3` gave an inhibition of 46.7%. Work on `COc1ccccc1NC(=O)Nc1ccnn1C1CCCCC1` yielded an inhibition of 0.2%. In the case of `COc1ccc(NC(=O)/C(Cl)=C(/Cl)S(=O)(=O)Cc2ccc(C)cc2)cn1`, the inhibition is reported as -0.1%. With `Cc1ccc(OCC(=O)N/N=C/C=C/c2ccco2)cc1C` the inhibition was -3.3%. For `CCOc1ccccc1C1c2[nH]c3ccccc3c2C[C@H]2C(=O)N(C3CCN(Cc4ccccc4)CC3)CC(=O)N12` (stereo partly drawn), the inhibition was -0.7%. `Cc1ccc(/C=c2\s/c(=C(/C#N)C(=O)N3CCCC3)n(Cc3ccco3)c2=O)s1` gave an inhibition of 5.1%. With `O=S(=O)(/N=C/N1CCOCC1)c1ccc(Cl)cc1` the inhibition was 8.2%. `CCCCOc1ccccc1NC(=O)c1ccc(=O)[nH]c1` gave an inhibition of 2.2%. `CCOC(=O)c1c(CN2CCOCC2)n(-c2ccccc2)c2cc(Br)c(OC)cc12` gave an inhibition of 23.1%. `COc1ccccc1NC(=O)COC(=O)c1ccccc1C(=O)N1CCN(c2ccccc2)CC1` showed an inhibition of -1.1%. Compound `Cc1ccc(OCC(O)Cn2c3ccccc3c3ccccc32)cc1` (stereo not drawn) has an inhibition of 6.3%. With `N=c1c2c(ncn1CCCO)Oc1cc(O)ccc1C2c1ccccc1` (stereo not drawn) the inhibition was 33.6%. `N#Cc1ccccc1NC(=O)CN1CCOCC1` gave an inhibition of 9.8%. For `COCCNC(=O)c1ccccc1NC(=O)CN(c1ccc2c(c1)OCO2)S(C)(=O)=O`, the inhibition was 6.3%. Work on `CCN1C(=O)C(O)(C2COC(C)(C)CC2=O)c2ccccc21` (stereo not drawn) yielded an inhibition of 7.4%. For `Fc1ccc(-c2csc(N3CCOCC3)n2)cc1`, the inhibition was -10.5%. With `CN1/C(=C\C(=O)CSc2cccc[n+]2[O-])C(C)(C)c2ccccc21` the inhibition was 0.8%. `Cn1c(CSCc2ccccc2Cl)n[nH]c1=S` showed an inhibition of -17.8%. Compound `COc1ccc(C(=O)NC(=S)Nc2ccccc2N2CCOCC2)cc1Br` has an inhibition of 0.4%. Compound `CCOC(=O)/C(=C\c1ccccc1)C(=O)c1cc(C(C)=O)c(Nc2ccccc2)s1` has an inhibition of -0.8%. `CCCN1C(=O)/C(=C/c2c(N3CCNC(=O)C3CC(=O)OC)nc3c(C)cccn3c2=O)SC1=S` (stereo not drawn) was tested, and the inhibition was 46.4%. `COc1ccc(C2=NN(c3ccccc3)C(=O)/C2=C\c2ccc(O)c(OC)c2)cc1` gave an inhibition of -6.3%. Work on `CCCCCCCCOC(=O)CCc1c(C)[nH]c(=S)[nH]c1=O` yielded an inhibition of -16.9%. With `Cc1ccc(C)c(NC(=O)CN(C)C(=O)/C=C/c2ccco2)c1` the inhibition was -6.6%. For `COC(=O)C1=CC(C(=O)c2cccs2)=NN(c2ccc(OC)cc2)C1C(=O)OC` (stereo not drawn), the inhibition was 7.5%. Compound `CN(C)c1nccc(N(Cc2ccccc2)Cc2ccccc2)c1C#N` has an inhibition of 49.1%. Work on `Cc1[nH]c2ccccc2c1[C@H]1[C@@H](CC#N)C1(C)C` yielded an inhibition of 30.6%. For `COc1cccc(NC(=O)c2cccc(C(=O)Nc3cccc(OC)c3)c2)c1`, the inhibition was -0.6%. With `Cc1ccc(OCc2ccc(C#N)cc2)c(C(=O)c2cc(C#N)c(=O)n(C3CC3)c2)c1` the inhibition was -4.5%. For `COc1ccc(OC)c(-c2csc(N(CC3CCCO3)C(=O)C3CCCCC3)n2)c1` (stereo not drawn), the inhibition was 82.9% (active). `CC1=CC(=C(C#N)C#N)C=C(C)N1CCN1CCN(C(=O)Nc2cccc(Cl)c2)CC1` showed an inhibition of 3.5%. Compound `CCCc1ccc(Oc2cn[nH]c2-c2ccc(O)c(C)c2O)cc1` has an inhibition of 20.9%. Work on `N#CC1=C2N=C(N)c3ccccc3N2C2=C(C(=O)CCC2)C1c1ccc(Cl)cc1` (stereo not drawn) yielded an inhibition of 86.9%. For `Cc1cc(CSc2ccccc2)ccc1NC(=O)COc1ccccc1C`, the inhibition was 5.6%. `CCOC(=O)c1cc(C#N)c(Oc2ccccc2OC)nc1-c1ccccc1` gave an inhibition of 18.2%. `CNC(=S)N(CCc1c(C)[nH]c2ccc(Cl)cc12)Cc1cccs1` was tested, and the inhibition was 79.7% (active). `Cc1sc(NC(=O)c2cc(-c3ccccc3)nc3ccccc23)c(C(N)=O)c1C` showed an inhibition of -0.9%. With `N=C1S/C(=C\c2ccccc2F)C(=O)N1c1ccc(F)cc1` the inhibition was 7.1%. In the case of `O=C(O)c1cc(-c2ccc(/C=C3/SC(=S)N(Cc4ccccc4)C3=O)o2)ccc1Cl`, the inhibition is reported as 61.2% (active). `S=c1[nH]nc(-c2ccccc2)c2ccccc12` was tested, and the inhibition was -20.4%. Compound `CC(Nc1c([N+](=O)[O-])c(=O)oc2ccccc12)C(Cl)c1ccccc1` (stereo not drawn) has an inhibition of 22%. Work on `C=CCc1c(C)nc(-c2ccccc2)nc1N/N=C(\C)c1ccccc1` yielded an inhibition of 8.1%. `COc1cccc(-n2c(=O)c3sccc3n(CC(=O)NC3CCCCC3)c2=O)c1` was tested, and the inhibition was -10.7%. For `CN(Cc1ccc(Cl)cc1Cl)C(=O)CNC(=O)c1ccco1`, the inhibition was 8.3%. `O=C(c1cccc(S(=O)(=O)N2CCN(c3ccccc3)CC2)c1)N1CC=C(c2ccccc2)CC1` showed an inhibition of 4.3%. For `Cc1ccc(S(=O)(=O)N2CC=C(C(=O)NC3CC3)CC2)cc1`, the inhibition was 17.2%. With `Nc1nonc1-n1nnc(C(=O)N/N=C/c2ccccc2Cl)c1-c1ccc2c(c1)OCO2` the inhibition was -3.5%. For `Cc1noc(C)c1CN(C(=S)NC1CC1)c1ccccc1`, the inhibition was 4.1%. Work on `O=C(c1cccc(Oc2ccc([N+](=O)[O-])cc2Cl)c1)N1CCOCC1` yielded an inhibition of -4.4%. With `CCC(=O)NC(c1ccccc1)c1c(OC(C)=O)ccc2ccccc12` (stereo not drawn) the inhibition was 9.1%. With `CSc1nc(Cl)c(C#N)c(-c2ccc(C)cc2)n1` the inhibition was 68.5% (active). With `O=[N+]([O-])c1c(Nc2ccc(O)cc2)cc(Cl)c2nonc12` the inhibition was 90.4% (active). In the case of `CC(C)N=C(NS(=O)(=O)c1ccccc1)C(Cl)(Cl)Cl`, the inhibition is reported as 52.5%. With `COc1ccc(Br)cc1S(=O)(=O)Nc1cccc(C)n1` the inhibition was 9.5%. `COc1ccc(S(=O)(=O)NN(C)C)cc1N(C)S(=O)(=O)c1ccc(Cl)cc1` gave an inhibition of 9.7%. Work on `O=c1[nH]c2ccccc2nc1-c1c[nH]c2ccccc12` yielded an inhibition of 12.2%. Work on `CC(C)CCNC(=O)CN(Cc1ccc(F)cc1)C(=O)CCC(=O)Nc1ccccn1` yielded an inhibition of 4.6%. With `O=C(NCC1CC1)Nc1ccc(Cl)cc1` the inhibition was 10.7%. `NS(=O)(=O)c1ccc(Oc2ccc(S(N)(=O)=O)cc2)cc1` showed an inhibition of -4.4%. With `O=C1C=CC(=O)N1Cc1ccccc1` the inhibition was -45%. For `CCC(C)(C)n1nnnc1C(c1cccc(C#N)c1)N1CCN(c2cc(C)ccc2C)CC1` (stereo not drawn), the inhibition was 2.5%. Compound `O=C(c1cc(C2CC2)nc2ccc(Br)cc12)N1N=C(C(F)F)CC1(O)C(F)F` (stereo not drawn) has an inhibition of 9.1%. Work on `CCc1nc(NC(=O)Cc2csc(C)n2)sc1C(=O)OC` yielded an inhibition of 14.5%. `COc1ccc(C(CNC(=O)C(C)(C)Oc2ccc(Cl)cc2)N2CCCCC2)cc1` (stereo not drawn) gave an inhibition of 3.2%. In the case of `CCCN1C(=O)/C(=C/c2c(N3CCNC(=O)C3CC(=O)OCC)nc3c(C)cccn3c2=O)SC1=S` (stereo not drawn), the inhibition is reported as 88.9% (active). Compound `COc1ccc(-c2c(-c3ccc(OCC(=O)NN)cc3O)n[nH]c2C)cc1` has an inhibition of -11.9%. Work on `COc1ccc(NC(C)=O)cc1NC(=O)CN1CCN(CC(=O)Nc2ccccc2Cl)CC1` yielded an inhibition of 21.6%. `CCOc1ccccc1NC(=O)NC1(C(=O)NCc2cccnc2)CCCCC1` gave an inhibition of 3.3%. `O=C(Oc1ccc(N2C(=O)C3C4CCC(C4)C3C2=O)cc1)c1ccco1` (stereo not drawn) was tested, and the inhibition was 15.6%. For `Cc1cc(C(F)(F)F)n(-c2nc(C(=O)N/N=C/c3ccc(F)cc3)cs2)n1`, the inhibition was -8.1%. `CCC1(C)CC(=O)N(c2ccc(F)c(Cl)c2)C(=O)C1` was tested, and the inhibition was 0.3%. `COC(=O)c1c(-c2ccccc2)csc1N` was tested, and the inhibition was 1.1%. Work on `CC(C)(C)OC(=O)CC12CCCCC1NC(=O)O2` (stereo not drawn) yielded an inhibition of -7.6%. Compound `NC(=NC(=O)c1ccccc1)N1CCN(C(c2ccccc2)c2ccccc2)CC1` has an inhibition of 22.5%. With `O=C(Nc1ccccc1N1CCOCC1)c1cccnc1Cl` the inhibition was 3.4%. Work on `COc1cccc(OC)c1C1=NC(C)(C)CO1` yielded an inhibition of 6.1%. `O=C(Nc1ccc(-n2cnnn2)cc1)C(c1ccccc1)c1ccccc1` showed an inhibition of 6.3%. For `O=C1CC(SC(=Nc2ccccc2)Nc2ccccc2)C(=O)N1c1cccc(Cl)c1` (stereo not drawn), the inhibition was 17.2%. `COc1ccc(-n2c(C)cc(C=O)c2C)cc1Cl` gave an inhibition of 15.8%. Compound `CCCCC1(CO)C(=O)N(c2ccccc2)N(c2ccccc2)C1=O` has an inhibition of -5.2%. With `COc1ccc(C(=S)N2CCOCC2)cc1OC(=O)c1ccc([N+](=O)[O-])cc1[N+](=O)[O-]` the inhibition was 6.8%. `C=CCN(C(=O)CNC(=O)c1ccco1)C(C(=O)NC1CCCCC1)c1ccc(OC)cc1` (stereo not drawn) gave an inhibition of -13.5%. `Cc1ccc(SCc2cn3cccnc3n2)cc1` gave an inhibition of -13.1%. `N#CCc1c(C#N)c(N)nc(Nc2ccccc2)c1C#N` was tested, and the inhibition was 1.4%. In the case of `COc1ccc(S(=O)(=O)n2nc(-c3cc(OC)c(OC)c(OC)c3)cc2N)cc1OC`, the inhibition is reported as -6.7%. `COC(=O)c1c(C(C)=O)c(C)n(C)c1C` gave an inhibition of 9.9%. Compound `N#CC1=C2N=C(N)c3ccccc3N2C2=C(C(=O)CCC2)C1c1ccc(F)cc1` (stereo not drawn) has an inhibition of 13.1%. Work on `Cc1nc(COc2ccc(C(=O)Nc3ccccc3N3CCOCC3)cc2)cs1` yielded an inhibition of 2.8%. `CCOC(=O)c1cc2c(=O)n3ccccc3nc2n(Cc2ccccc2Cl)c1=N` was tested, and the inhibition was 38.5%. Work on `CCCSC(=S)NC1CCS(=O)(=O)C1` (stereo not drawn) yielded an inhibition of 1.1%. `O=c1c(-c2ccc(Cl)cc2)coc2c(CN3CCOCC3)c(O)ccc12` gave an inhibition of -5.8%. In the case of `CC(=O)N(c1ccccc1)C1CCCC1`, the inhibition is reported as 3.9%. For `CCNC(=S)N(Cc1c(C)noc1C)c1ccccc1`, the inhibition was -9.5%. In the case of `Cn1ccnc1SCC(=O)N1CCc2ccccc21`, the inhibition is reported as -2.6%. `CCN(CC1COc2ccccc2O1)C(=S)NCCCN(C)C` (stereo not drawn) showed an inhibition of 5.9%. `Cc1ccc(C(=O)C(C)OC(=O)c2ccccc2[N+](=O)[O-])cc1` (stereo not drawn) gave an inhibition of 9.5%. `O=C(NCCCn1ccnc1)c1cc(C2CC2)on1` was tested, and the inhibition was -6.4%.
